The record followed here is PubChem BioAssay (NCI).

Common to all, as to assay: NCI-60 one-dose screen, 48 h (100 = growth as untreated, 0 = no growth, -100 = all killed)
The subject of assay [1] is NCI-H23 lung.
Assay [2] concerns NCI-H226 lung.
Assay [3] relates to NCI-H322M lung.
The test system of assay [4] is HOP-62 NSCLC.
Assay [5] relates to NCI-H460 lung.
Assay [6] relates to HOP-92 NSCLC.
In assay [7] the test system is NCI-H522 lung.
Assay [8] deals with 786-0 renal.
In assay [9] the test system is COLO 205 colon.
For assay [10], the system named is DU-145 prostate.
Assay [11] relates to MALME-3M melanoma.
The test system of assay [12] is MDA-MB-231 breast.
Assay [13] has as its system RXF 393 renal.
Assay [14] has as its system SF-268 CNS.
For assay [15], the system named is SF-295 CNS.
For assay [16], the system named is SF-539 CNS.
For assay [17], the system named is UACC-257 melanoma.
The test system of assay [18] is M14 melanoma.
The subject of assay [19] is A549/ATCC NSCLC. The conditions noted are these: 10 µM unless noted.
Assay [20] deals with K-562 leukemia. The conditions noted are these: 10 µM unless noted.

Compounds without any hit were thinned out: in the full panel of roughly 83,000, 20% have a hit.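 Treatment: one concentration, 48 hours, 96-well format. Scoring: percent growth, with anything below 10 considered active.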 Unmarked numbers belong to inactive results. Calls of active or inactive are those of the source.

On to `CC/C(=C(/c1ccc(O)cc1)c1ccc(OCCN(C)C(=O)COCCOCCNC(=O)c2ccc3c(c2)CN([C@@H]2CCC(=O)NC2=O)C3=O)cc1)c1ccccc1`, for which the growth in [1] (1 µM) is 99%; in assay [1] (10 µM) it was 97%; in assay [2] (1 µM), 89.4%; in assay [2] (10 µM), 65.4%; in assay [3] (1 µM) it was 101%; in [3] (10 µM), 85.2%. Moreover, the growth in [4] (1 µM) was 93.4%; in assay [4] (10 µM), 81%; in assay [5] (1 µM), 111%; in assay [5] (10 µM) it was 114%; in assay [6] (1 µM), 26.9%; in assay [6] (10 µM) it was 18.2%. For the same molecule, the growth in [7] (1 µM) is 91.7%; in assay [7] (10 µM) it was 90%; in [8] (1 µM), 94%; in assay [8] (10 µM), 96.7%; in assay [9] (1 µM) it was 91.3%; in assay [9] (10 µM), 79.3%. In addition, the growth is 107% in assay [10] (1 µM); 109% in [10] (10 µM); 64.1% in assay [11] (1 µM); 31.4% in [11] (10 µM); 25.5% in [12] (1 µM); 8.81% (active) in [12] (10 µM). The growth in assay [13] (1 µM) was 98.3%; in [13] (10 µM) it was 99%; in [14] (1 µM), 88.3%; in [14] (10 µM), 83.7%; in assay [15] (1 µM) it was 102%; in [15] (10 µM), 94.8%. Further, the growth is 92.1% in assay [16] (1 µM); 91.1% in [16] (10 µM); 96.2% in assay [17] (1 µM); 95.5% in assay [17] (10 µM); 89.9% in assay [18] (1 µM); 92% in assay [18] (10 µM).
`Cc1ccc(C(=O)Nc2cc(-c3ccncc3)cc(C(F)(F)F)c2)cc1C#Cc1cnc2cccnn12`: the growth in [1] (10 µM unless noted) was 35.5%; in assay [2] (10 µM unless noted) it was 27.9%; in assay [3] (10 µM unless noted) it was 79%; in [4] (10 µM unless noted) it was 44.3%; in assay [5] (10 µM unless noted), 51.8%; in assay [6] (10 µM unless noted) it was 31.7%. In addition, the growth in assay [7] (10 µM unless noted) was 33.1%; in assay [19], 48.6%; in [8] (10 µM unless noted), 46.3%; in [9] (10 µM unless noted), 32.3%; in [10] (10 µM unless noted) it was 68.9%; in assay [20], 2.38% (active). Moreover, the growth in assay [11] (10 µM unless noted) is -11.8% (active); in [12] (10 µM unless noted), 23.7%; in [13] (10 µM unless noted), 28.8%; in assay [14] (10 µM unless noted) it was 79.4%; in assay [15] (10 µM unless noted), 46.3%; in [16] (10 µM unless noted), 32.3%. For the same molecule, in assay [17] (10 µM unless noted), the growth was 40.9%.
Regarding `O=C1NC(=S)/C(=C/c2cn(-c3ccccc3)nc2-c2ccccc2)S1`, the growth in assay [1] (10 µM unless noted) was 12.5%; in assay [2] (10 µM unless noted) it was 34.1%; in assay [3] (10 µM unless noted), 31.7%; in assay [4] (10 µM unless noted) it was 72.6%; in assay [5] (10 µM unless noted), 9.19% (active); in [6] (10 µM unless noted) it was 13.7%. Besides, the growth in [7] (10 µM unless noted) is -9.92% (active); in assay [19], 17.7%; in assay [8] (10 µM unless noted), 20.8%; in assay [9] (10 µM unless noted), 33.2%; in assay [10] (10 µM unless noted) it was 34.4%; in assay [20], 22.2%. In addition, the growth in [11] (10 µM unless noted) is 10.4%; in assay [12] (10 µM unless noted) it was 39.5%; in [13] (10 µM unless noted), 9.95% (active); in [14] (10 µM unless noted), 36.4%; in [15] (10 µM unless noted), 17%; in assay [16] (10 µM unless noted), 22.5%. Moreover, the growth was 6.05% (active) in [17] (10 µM unless noted) and 25% in assay [18] (10 µM unless noted).
As for `COc1ccc(N=Nc2c(N)nn3c(-c4cc5ccccc5oc4=O)ccnc23)cc1`, the growth in [1] (10 µM unless noted) is 36.6%; in assay [2] (10 µM unless noted), 3.29% (active); in assay [3] (10 µM unless noted), 63.4%; in assay [4] (10 µM unless noted), 14.7%; in assay [5] (10 µM unless noted), 17.2%; in [6] (10 µM unless noted), 34.3%. Besides, the growth in assay [7] (10 µM unless noted) is 72.7%; in assay [19], 59.4%; in assay [8] (10 µM unless noted), 15.6%; in assay [9] (10 µM unless noted) it was 63.9%; in assay [10] (10 µM unless noted) it was 61.9%; in assay [20], 51.5%. Moreover, the growth is 49.3% in [11] (10 µM unless noted); -3.18% (active) in assay [12] (10 µM unless noted); 10.1% in [13] (10 µM unless noted); 57.8% in [14] (10 µM unless noted); 34.5% in [15] (10 µM unless noted); 15.2% in assay [16] (10 µM unless noted). For the same molecule, the growth in assay [17] (10 µM unless noted) was 88.4%; in [18] (10 µM unless noted), 59.5%.
In the case of `CN(C)c1nc(NCCNS(=O)(=O)c2ccc(C(=O)/C=C/c3ccc(F)cc3)cc2)nc(N2CCOCC2)n1`, the growth in assay [1] (10 µM unless noted) was 50.9%; in [2] (10 µM unless noted), 74%; in [3] (10 µM unless noted) it was 84.4%; in assay [4] (10 µM unless noted), 76.2%; in [5] (10 µM unless noted) it was 78.5%; in assay [6] (10 µM unless noted), 77.8%. Moreover, the growth in assay [7] (10 µM unless noted) was 28.7%; in [19], 7.37% (active); in [8] (10 µM unless noted), -55.7% (active); in assay [9] (10 µM unless noted), 35%; in assay [10] (10 µM unless noted) it was 33.3%; in [20] it was 0.84% (active). The growth in assay [11] (10 µM unless noted) is 84.8%; in assay [12] (10 µM unless noted), 36.4%; in assay [13] (10 µM unless noted) it was 76.6%; in assay [14] (10 µM unless noted) it was 73%; in [15] (10 µM unless noted), 79.2%; in [16] (10 µM unless noted), 12.2%. Besides, the growth in assay [17] (10 µM unless noted) was 70.1%.
For the molecule `Cc1ccc(NC(=O)N/N=C/c2c[nH]c3ccccc23)c(C)c1`, the growth in assay [1] (10 µM unless noted) is 12.6%; in assay [2] (10 µM unless noted) it was 12.6%; in assay [3] (10 µM unless noted) it was 42%; in assay [4] (10 µM unless noted), 34.4%; in [5] (10 µM unless noted), 5.78% (active); in [6] (10 µM unless noted) it was 16.3%. The growth was -36.8% (active) in assay [7] (10 µM unless noted); 14.9% in assay [19]; -18.4% (active) in assay [8] (10 µM unless noted); -51.5% (active) in [9] (10 µM unless noted); 12.9% in assay [10] (10 µM unless noted); 10.5% in [20]. Besides, the growth is 52.8% in [11] (10 µM unless noted); 21.1% in [12] (10 µM unless noted); -12.3% (active) in [13] (10 µM unless noted); 11.8% in assay [14] (10 µM unless noted); 5.78% (active) in [15] (10 µM unless noted); -5.67% (active) in assay [16] (10 µM unless noted). Besides, the growth in [17] (10 µM unless noted) is 46.5%.
